Screening data as filed in PubChem BioAssay.
HT1080 IDH1KD tx: HT-1080 IDH1 knockdown cell toxicity (counter line) | HT-1080 IDH1 knockdown viability, ATP luminescence, 48 h | Potency, µM (titrated, usually from 46.1 µM), for the others: at the top dose activity, negative = toxicity, usual class: cytotoxic | AID 686971 | 360,000 tested, 2% active;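 note: 0% = DMSO wells and -100% = cell-free medium wells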
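HT-1080-IDH1KD cells (IDH1 knocked down), 750/well in RPMI with 5% FBS, treated with compound 48 h at 37 degrees C. Viability by CellTiter-Glo luminescence, normalised to DMSO and no-cell wells; concentration-response curves classed.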
KB-3-1 cytotox: KB-3-1 parental cell cytotoxicity. KB-3-1 viability, CellTiter-Glo ATP luminescence, 72 h. Potency, µM (top dose mostly 46.1 µM), actives largely listed as cytotoxic. 400,000 tested, 1.4% active. AID 1347075; note: nearly all actives have a fitted effect of over 60% in size
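Viability of parental KB-3-1 cells, measured by CellTiter-Glo luminescence, followed a 72 h incubation at 37 °C with pinned compounds in phenol-red-free DMEM containing 10% FBS.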
KB-V1 cytotox: kills drug-selected multidrug resistant KB-V1 cells; AID 1347076; 400,000 tested, 3.4% active; KB-V1 MDR cells viability, CellTiter-Glo, 72 h; Potency, µM (top dose mostly 46.1 µM), usual class: cytotoxic; note: nearly all actives have a fitted effect of over 60% in size
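Luminescent ATP read-out (CellTiter-Glo, 10 min) measures survival of drug-selected KB-V1 MDR cells after 72 h, 37 degrees C compound exposure. Medium: phenol-red-free DMEM, 10% FBS. Values from fitted concentration-response curves.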
HT1080NT lethal: kills 2HG-producing HT-1080-NT fibrosarcoma cells; HT-1080-NT fibrosarcoma viability, CellTiter-Glo ATP luminescence, 48 h; Potency, µM (titrated, usually from 46.1 µM), for the others: top-dose activity, negative = less viability, usual class: cytotoxic; 360,000 tested, 1.6% active; AID 686970;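 note: NT is the 2HG producing partner of a matched IDH1 knockdown line; 0% = DMSO-treated cells and -100% = media-only wells without cells; nearly all actives have a fitted effect of over 55% in size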
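Toxicity toward the 2HG-producing NT line was scored as %Activity, normalised to DMSO and no-cell wells, from CellTiter-Glo luminescence after 48 hours' treatment.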
DT40 TDP1 no CPT: qHTS for Inhibitors of human tyrosyl-DNA phosphodiesterase 1 (TDP1): qHTS in cells in absence of CPT | DT40 Tdp1-/- hTDP1 cells, no CPT, ATP luminescence, 48 h | Potency, µM (highest dose often 46.2 µM), inactives show at the highest dose activity change, negative = growth inhibition, hits mostly inhibitors | 420,000 tested, 15% active; note: nearly all actives have a fitted effect of over 55% in size
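Growth of hTDP1-complemented DT40 Tdp1-knockout cells is measured by ATP luminescence after at least 48 hr compound exposure at 37 °C, with DMSO substituting for the 20 nM CPT used in the parallel screen.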
DT40 TDP1 CPT: DT40-hTDP1 cell growth loss with CPT; chicken DT40 Tdp1-/-;hTDP1 cells + 20 nM CPT, ATP luminescence, 48 h; Potency, µM (titrated, usually from 46.2 µM), inactives show top-dose activity change, negative = growth inhibition, actives largely listed as inhibitors; 420,000 tested, 12% active; note: nearly all actives have a fitted effect of over 55% in size
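Cell growth measured by CellTiter-Glo luminescence after a minimum 48 h, 37 C compound exposure with 20 nM CPT in Tdp1-knockout DT40 cells stably expressing hTDP1, seeded 400/well; qHTS titration format.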
* hit, by the source's call; i = inactive; ? = inconclusive; . = no result shown; [ ] = another dose, or the depositor's remark. The list is not random: actives were taken first. Their share in the collection is about 19%. Calls come from the whole dose curve; as a rule, active = well fitted curve in the direction sought with a large enough effect; inconclusive = small, poorly fitted or top-dose-only effect, or another doubt; inactive = no such curve, though single readings can be large; an effect the other way counts as inactive or inconclusive. Unless noted, % is set by controls: 0 for no effect and ±100 for the full control effect; potency is the fitted concentration of half-maximal effect.

SMILES	HT1080 IDH1KD tx	KB-3-1 cytotox	KB-V1 cytotox	HT1080NT lethal	DT40 TDP1 no CPT	DT40 TDP1 CPT
COc1ccc2c(C#N)c3ccccn3c2c1	1%	i	i	-1%	23µM*	?
c1cncc(OC2CCN(Cc3ccc4c(c3)CN(Cc3ccc5c(c3)CCO5)CCO4)CC2)c1	.	.	.	.	18µM*	-9%[9.04 µM]
CC1CCCN(S(=O)(=O)c2ccc(NC(=O)C3CCN(C(=O)C(C)(C)C)CC3)cc2)C1 (configuration not stated)	-1%	i	i	-1%	?	?
CCC(=O)N1CCc2cc(OC)c(OC)cc2C1COc1ccccc1OC (configuration not stated)	0%	i	?	-2%	?	?
O=C(CNC(=O)c1cccs1)N/N=C/c1cccc(Cl)c1	16%	i	i	8%	16%	-15%
Cc1c(O)ccc(C(=O)CN2CCN(c3ccccc3F)CC2)c1O	-8%	i	i	-9%	23µM*	?
C[C@@H]1CN([C@@H](C)CO)C(=O)CCCn2nncc2CO[C@H]1CN(C)S(=O)(=O)c1cccc(C#N)c1	6%	i	i	2%	-5%	10%
COC(=O)C1=C(C)N(C)C(=O)NC1c1c(O)ccc2ccccc12 (configuration not stated)	2%	i	i	1%	?	-17%
Cc1cccc(OCCSc2nc3c([nH]2)c(=N)ncn3Cc2ccccc2)c1	?	i	i	?	16µM*	21µM*
O=C1C2C3C=CC(C3)C2C(=O)N1c1cccc2cccnc12 (configuration not stated)	7%	i	i	8%	?	-4%
O=C(O)c1ccc(N=Cc2c(O)ccc3oc4c(c23)CCCC4)cc1	-9%	i	i	0%	?	16µM*
CC1(c2ccccc2)NC(=O)N(CC(=O)Nc2nc(-c3ccccn3)cs2)C1=O (configuration not stated)	-21%	?	i	-3%	15µM*	23µM*
CCN1C(=O)[C@H]2[C@@H](c3ccc(C)cc3)N3C(=O)N(c4ccc(C(F)(F)F)cc4)C(=O)[C@@]3(CC(C)C)[C@H]2C1=O	-19%	?	i	0%	16µM*	?
O=C(COc1ccccc1)NCC(=O)Nc1cccc2ccccc12	-3%	?	18µM*	-2%	-21%	3%
COc1cc2c(c(OC)c1OC)-c1ccc(N(C)CC(OC)OC)c(=O)cc1[C@@H](NC(C)=O)CC2	0.65µM*	0.52µM*	?	?	0.65µM*	1.3µM*
CCn1c(C)c(P(c2ccccc2)c2ccccc2)[n+]2ccccc12	-8%	9.2µM*	i	-30%	1.5µM*	2.3µM*
Nc1c(C(=O)Nc2ccc(S(=O)(=O)N3CCCC3)cc2)sc2nc3ccc(OC(F)(F)F)cc3cc12	?	15µM*	?	?	18µM*	9.2µM*
Cc1c(C(=O)N2CCOc3ccccc3C2)sc2ncnc(NCCCN3CCOCC3)c12	.	.	.	.	-7%	-1%
CC(Oc1ccc(Cl)cc1Cl)C(=O)N/N=C1\CCCc2ccccc21 (configuration not stated)	6%	i	i	11%	26µM*	?
COc1cccc(C(O)c2cnc(C(C)C)n2C)c1 (configuration not stated)	10%	i	i	1%	-11%	13%
O=C(Nc1ccccc1F)c1ccc2sc([C@H]3C[C@H](O)[C@@H](CO)O3)nc2c1	20%	i	i	?	?	?
O=C(CNC(=O)c1ccc(F)cc1)OCc1cc(=O)n2nc(C3CC3)sc2n1	.	i	i	.	-1%	-15%
O=C(Nc1cc(S(=O)(=O)N2CCOCC2)ccc1Cl)c1cc([N+](=O)[O-])ccc1Cl	21µM*	?	?	9.2µM*	15µM*	?
Cc1cccc(/C=N/NC(=O)Cc2ccc(Cl)cc2)c1O	?	?	i	-27%	?	18µM*
CC(=O)c1cccc(NC(=O)C2CCCN(c3nnc(-n4cccc4)s3)C2)c1 (configuration not stated)	.	i	i	.	16µM*	?
SMILES	HT1080 IDH1KD tx	KB-3-1 cytotox	KB-V1 cytotox	HT1080NT lethal	DT40 TDP1 no CPT	DT40 TDP1 CPT
CCc1nc2ccccc2[nH]1	12%	i	i	4%	-2%	-9%
COc1ccc2cc(-c3cc(C(=O)O)c4ccccc4n3)ccc2c1	?	15µM*	i	?	?	?
COc1ccc(Cl)cc1NC(=O)CN1c2ccccc2S(=O)(=O)c2ccccc21	.	i	i	.	-27%	?
Cc1nc(-c2ccccn2)sc1C(=O)Nc1ccc(Cl)c(Cl)c1	1%	i	18µM*	-8%	15µM*	?
CCOC(=O)/C(=C\c1ccccc1)C(=O)c1cc(C(C)=O)c(Nc2ccccc2)s1	6.3µM*	i	?	-10%	9.2µM*	8.2µM*
O=C1O[C@@H]2[C@@H](O)[C@H](O)O[C@@H]2[C@H]1O	.	.	.	.	0%	10%
COC(=O)[C@]12CCCCC=C1N(Cc1ccc(Cl)cc1Cl)C(=O)[C@H](CC(=O)NCC1CCCCC1)C2	?	?	i	?	18µM*	?
CC(C)c1ccc(-n2c(-c3ccccc3)c[n+]3c2CCc2ccccc2-3)cc1	7.3µM*	2.6µM*	i	8.2µM*	0.033µM*	0.0073µM*
Cn1nc(-c2ccccc2F)c2cc(C(=O)NCc3cccc(Cl)c3)sc21	.	i	i	.	?	15µM*
CCOc1cc(NC(=O)c2cccs2)c(OCC)cc1NC(=O)c1ccccn1	21%	i	i	?	?	?
O=C(NCc1ccco1)C1Cc2c(-c3cccc(F)c3)ccnc2O1 (configuration not stated)	0.73µM*	1.2µM*	4.6µM*	?	1.3µM*	0.82µM*
CC(C)c1ccc(CNC(=O)C2CCCN2S(=O)(=O)c2ccccc2)cc1 (configuration not stated)	-2%	i	i	-9%	12µM*	?
COc1ccc(C(N)c2csc(Nc3ccc(C(F)(F)F)cn3)n2)cc1 (configuration not stated)	?	i	i	?	18µM*	?
CCc1ccc(OCCCSc2nc(-c3ccc(C(C)(C)C)cc3)nc3cc(=O)[nH]n23)cc1	.	.	.	.	23µM*	?
